Measurements taken from PubChem BioAssay.
Some of the results follow. Active and inactive are the calls of the source.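 Rule for the calls, unless noted: active = inhibition above the mean plus 3 SD of solvent-only control wells, limit set per screening run (cut at about 16% in these data); inactive = the rest.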

Experiments:
[1] = target: Peroxisome proliferator-activated receptor gamma (Homo sapiens) (UniProt P37231); assay: retested PPARg-SRC-2 recruitment enhancers – biochemical, HTS, confirmation (AID 1297; in the data active = activation above about 22%;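 note: 0% = vehicle alone and 100% = reference agonist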); settings: biochemical SRC-2 recruitment by PPARgamma; at 8 µM; active compounds read high
[2] = target: Peroxisome proliferator-activated receptor gamma (Homo sapiens) (UniProt P37231); assay: retest of SRC-1 recruitment enhancers for PPARgamma – biochemical, confirmation (AID 1300; in the data active = activation above about 20%;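 note: 0% = vehicle wells and 100% = reference agonist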); settings: PPARgamma–SRC-1 coactivator recruitment biochemical assay; at 8 µM; active compounds read high
[3] = target: Peroxisome proliferator-activated receptor gamma (Homo sapiens) + Nuclear receptor coactivator 3 (Homo sapiens) (UniProt P37231+Q9Y6Q9); assay: agonists promoting SRC-3 binding to PPARgamma – biochemical, confirmation (AID 1301; in the data active = activation above about 24%;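 note: 0% = vehicle wells and 100% = reference agonist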); settings: biochemical PPARgamma-SRC-3 coactivator recruitment, agonist mode; at 8 µM; active compounds read high
[4] = blockers of IL-6 STAT3 signaling – U3A cells, luciferase, luminescence, confirmation (AID 1265;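 active = inhibition above the hit cutoff computed for the primary STAT3 screen, cut at about 44% in these data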;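 note: 0% = IL-6 plus DMSO and 100% = IL-6 plus nifuroxazide control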); settings: IL-6 STAT3 luciferase reporter, at 5.7 µM, active compounds read high, cell line lacks STAT1
[5] = inhibition of TNF-alpha-driven NF-kB transcription – cell-based, HEK293T, luciferase, TNF-alpha stimulus, counter-screen for STAT3 inhibitor project, confirmation (AID 1308;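 active = inhibition above the mean of solvent-only control wells plus 3 SD, cutoff set per campaign, cut at about 13% in these data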;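 note: 0% = TNF-alpha with DMSO and 100% = TNF-alpha with MG high control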); settings: HEK293T NF-kB luciferase reporter, TNF-alpha induced; at 5.7 µM; active compounds read high
[6] = inhibition of STAT1-driven transcription – cell-based, NIH 3T3, luciferase luminescence, IFN-gamma, counter-screen for STAT3 inhibitor project, confirmation (AID 1317); settings: NIH 3T3 STAT1-luciferase reporter, IFN-gamma induced, at 5.7 µM, active compounds read high;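 note: 0% = DMSO with IFN-gamma and 100% = nifuroxazide control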
[7] = StAR promoter reporter inhibitors, counter-screen for LRH-1 inverse agonist project, cell-based, luminescence, high throughput (AID 651611; in the data active = inhibition above about 28%); settings: StAR promoter luciferase reporter counterscreen, at 3.6 µM, active compounds read high
[8] = target: Nuclear receptor subfamily 5 group A member 2 (Homo sapiens) (UniProt O00482); assay: NR5A2 activity suppression in reporter cells – cell-based, luminescence, confirmation (AID 651613; in the data active = inhibition above about 42%;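 note: HEK293T cells co-transfected with LRH-1 and StAR promoter luciferase reporter; 0% = vehicle wells and 100% = parental cells lacking receptor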); settings: cell-based LRH-1 luciferase reporter, inverse agonism; at 3.6 µM; active compounds read high
[9] = target: Steroidogenic factor 1 (Homo sapiens) (UniProt Q13285); assay: inverse agonism at SF1 nuclear receptor – cell-based, luminescence, high throughput, counter-screen for LRH-1 inverse agonist project (AID 651614; in the data active = inhibition above about 44%;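 note: cells cotransfected with StAR promoter reporter and SF1 expression vector; 0% = vehicle on cells with receptor and 100% = vehicle on cells lacking receptor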); settings: cell-based SF1 luciferase reporter, at 3.6 µM, active compounds read high
[10] = compounds suppressing VP16-driven luciferase signal – cell-based, luminescence, high throughput, counter-screen for LRH-1 inverse agonist project (AID 651615; in the data active = inhibition above about 33%); settings: Gal4-VP16 luciferase reporter cells, at 3.6 µM, active compounds read high
[11] = VP16-driven transactivation reporter suppression – cell-based, luminescence, HEK293, counter-screen for COUP-TFII antagonist project (AID 687007; in the data active = inhibition above about 13%); settings: HEK293 Gal4-VP16 luciferase reporter, at 8.5 µM, active compounds read high
[12] = target: COUP transcription factor 2 (Homo sapiens) (UniProt P24468); assay: retest of COUP-TFII reporter suppressors – cell-based, luciferase reporter, HEK293, triplicate, confirmation (AID 687008;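 active = mean inhibition over three repeats above a set limit taken from the earlier primary screen, cut at about 38% in these data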;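 note: 100% = cells given the luciferase reporter alone without the COUP-TF2 vector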); settings: HEK293 NGFI-A luciferase reporter, luminescence; at 8.5 µM; active compounds read high
[13] = target: Oxysterols receptor LXR-beta (Homo sapiens) (UniProt P55055); assay: nonspecific reporter activation via LXR – cell-based, luminescence, HEK293, H. contortus campaign, counter-screen for hcDAF-12 agonist project, confirmation (AID 743027;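 active = mean percent activation of the reporter above a cutoff set as the average over tested compounds plus their standard deviation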); settings: HEK293 Gal4-LXR tk-luc reporter, 24 h, at 6.8 µM, active compounds read high, normalized: DMSO 0%, positive control 100%
[14] = tested on: Nuclear hormone receptor DAF-12 (Haemonchus contortus); assay: hcDAF-12 luciferase reporter activation, retest – cell-based, luminescence, HEK293, lit1-tk-luc, triplicate, confirmation (AID 743032;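 active = mean activation across triplicate tests above the threshold derived from the earlier primary screen, cut at about 5.5% in these data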;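 note: 0% = DMSO only wells and 100% = 3 µM Δ7-dafachronic acid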); settings: HEK293 hcDAF-12 lit1-tk-luc reporter, at 6.8 µM, active compounds read high, % of Δ7-dafachronic acid response
[15] = target: Photoreceptor-specific nuclear receptor (Homo sapiens) (UniProt Q9Y5X4); assay: retest of NR2E3-NCOR disrupting agonists – cell-based, luminescence, CHO-S two-hybrid, confirmation (AID 624378;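 active = average inhibition above a cutoff equal to the mean inhibition of all tested compounds plus one SD, cut at about 70% in these data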;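 note: 0% = DMSO in NR2E3 cells and 100% = DMSO in cells lacking NR2E3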); settings: CHO-S mammalian two-hybrid NR2E3-NCOR, luciferase luminescence; at 3.98 µM; active compounds read high
[16] = nonselective effects on VP16 transactivation – cell-based, luminescence, CHO-S, high throughput, counter-screen for NR2E3 agonist project, confirmation (AID 624379;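 active = mean inhibition above a cutoff equal to the average over all tested compounds plus one standard deviation, cut at about 70% in these data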;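 note: 0% = DMSO with VP16-transfected cells and 100% = DMSO with cells lacking VP16; higher means less reporter light so more repression of VP16 activity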); settings: CHO-S GAL4-VP16 luciferase reporter, at 3.98 µM, active compounds read high
[17] = tested on: DAF-12 nuclear receptor (Heterodera glycines), GAL4-LBD fusion; assay: hgDAF-12 GAL4 fusion reporter activation, retest – cell-based, luminescence, HEK293, GAL4-LBD fusion, confirmation (AID 743050;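 active = mean activation over triplicate wells above the hit cutoff derived from the earlier primary screen, cut at about 11% in these data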;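 note: 0% = DMSO low control and 100% = 2 mM sodium butyrate high control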); settings: HEK293 GAL4-hgDAF12 luciferase reporter, agonist mode; at 6.8 µM; active compounds read high; percent of butyrate response
[18] = target: Oxysterols receptor LXR-beta (Homo sapiens) (UniProt P55055); assay: nonspecific reporter activation via LXR – cell-based, luminescence, HEK293, H. glycines campaign, counter-screen for hgDAF-12 agonist project, confirmation (AID 743051;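 active = mean activation of the triplicate above a set limit carried over from the primary screen, none filed active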); settings: HEK293 Gal4-LXR luciferase reporter, 24 h; at 6.8 µM; active compounds read high
[19] = target: Galanin receptor type 2 (Homo sapiens) (UniProt O43603); assay: blockers of human galanin receptor 2 – cell-based, confirmation (AID 866; in the data active = inhibition above about 27%;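 note: cells stimulated with galanin at about its EC80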); settings: GALR2-expressing cells, antagonist mode, at 4 µM, active compounds read high
[20] = nonspecific BLA reporter inhibition – CHO NFAT-bla cells, FRET readout, counter-screen for GALR2 antagonist project, confirmation (AID 867;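 active = inhibition above the mean inhibition across tested compounds plus 3 SD, cut at about 27% in these data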;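 note: 0% = 500 nM thapsigargin stimulated wells and 100% = unstimulated BSA only wells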); settings: beta-lactamase FRET, thapsigargin-stimulated, at 4.2 µM, active compounds read high
[21] = target: Neuropeptide Y receptor type 2 (Homo sapiens) (UniProt P49146); assay: human Y2 receptor positive modulation or activation – cell-based, confirmation (AID 1539; in the data active = activation above about 33%); settings: cell-based NPY-Y2 potentiator/agonist assay; at 3.6 µM; active compounds read high
[22] = target: Neuropeptide Y receptor type 1 (Homo sapiens) (UniProt P25929); assay: human Y1 receptor positive modulation or activation – cell-based, fluorescence, counter-screen for NPY-Y2 potentiator project (AID 1651; in the data active = activation above about 45%;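 note: cells stimulated with submaximal NPY then isoproterenol with phosphodiesterase inhibitor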); settings: Y1 HEK293-CNG cells, membrane potential fluorescence; at 3.6 µM; active compounds read high
[23] = target: Neuropeptide Y receptor type 1 (Homo sapiens) (UniProt P25929); assay: human Y1 receptor agonism, CNGC membrane potential – cell-based, fluorescence, selectivity assay for NPY-Y2 potentiator project (AID 1702;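 active = activation above the mean of DMSO-only control wells plus 3 SD, cut at about 18% in these data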;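 note: cells stimulated with 1 µM isoproterenol plus the PDE inhibitor Ro 20-1724; 0% = isoproterenol with DMSO and no NPY and 100% = 40 nM NPY; Y1 agonists lower the membrane potential dye signal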); settings: HEK293 Y1-CNGC, at 3.6 µM, active compounds read high
[24] = blockers of isoproterenol-driven CNG channel signal – cell-based, HEK293-CNG parental, membrane potential fluorescence, counter-screen for NPY-Y2 potentiator project (AID 1703;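 active = inhibition above the control-well mean plus 3 SD of those wells, cut at about 22% in these data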;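 note: 0% = DMSO with isoproterenol and 100% = DMSO without isoproterenol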); settings: isoproterenol cAMP, at 3.6 µM, active compounds read high
[25] = target: Neuropeptide Y receptor type 2 (Homo sapiens) (UniProt P49146); assay: agonism at human Y2 receptor without NPY – cell-based, fluorescence, counter-screen for NPY-Y2 potentiator project (AID 1710;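 active = activation above the mean of solvent-only control wells plus 3 SD, cut at about 10% in these data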;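 note: cells stimulated by isoproterenol with no NPY added so direct agonism is tested; 0% = DMSO with isoproterenol alone and 100% = NPY at EC100 plus isoproterenol; agonism lowers probe fluorescence through less cAMP and CNG channel opening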); settings: HEK293 Y2/CNGC cells, membrane potential fluorescence, agonist mode; at 3.6 µM; active compounds read high
[26] = suppression of KLF5 promoter-driven luciferase – DLD-1 cells, luminescence, confirmation (AID 1834;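 active = inhibition above a set limit taken from the earlier primary screen, cut at about 63% in these data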;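 note: 0% = DMSO wells and 100% = LY294002 at 200 µM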); settings: DLD-1 KLF5 promoter firefly luciferase reporter, at 4 µM, active compounds read high
[27] = IEC-6 intestinal cell killing – luminescence, triplicate, cytotoxicity control for KLF5 inhibitor project (AID 1905; in the data active = inhibition above about 23%;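 note: cells exposed to compounds for 48 hours before viability read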); settings: IEC-6 rat intestinal cells, viability luminescence; at 4 µM; active compounds read high
[28] = target: Oxytocin receptor (Homo sapiens) (UniProt P30559); assay: oxytocin receptor activation, retest of hits – fluorescence, CHO-OTR cells, triplicate, confirmation (AID 434963;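 active = mean activation above about 20% derived from the earlier single-dose screen, limit read from the data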;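 note: peak over minimum fluorescence ratio per well during a 100 second FLIPR read; 0% = DMSO alone and 100% = oxytocin high control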); settings: Fluo-8 calcium fluorescence, agonist, at 3 µM, active compounds read high
[29] = target: Vasopressin V1a receptor (Homo sapiens) (UniProt P37288); assay: activators of vasopressin V1R in CHO cells – cell-based, triplicate, fluorescence, counter-screen for OXTR agonist project (AID 434991;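 active = mean activation over triplicate exceeds the hit threshold set in the earlier primary screen, cut at about 20% in these data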;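 note: peak over basal fluorescence ratio within a 100 second read; 0% = DMSO alone and 100% = 3 nM vasopressin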); settings: Fluo-8 calcium fluorescence, at 3 µM, active compounds read high
[30] = target: Nuclear receptor coactivator 3 (Homo sapiens) (UniProt Q9Y6Q9); assay: NCOA3 GAL4-fusion reporter inhibition – cell-based, luminescence, quadruplicate, confirmation (AID 588792;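 active = mean inhibition over 43.08%, the solvent-only control mean plus 3 SD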;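 note: 0% = DMSO treated cells and 100% = gossypol at 36 µM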); settings: HEK293 GAL4-SRC3 luciferase reporter, at 3.6 µM, active compounds read high
[31] = tested on: transactivating tegument protein VP16 (Human herpesvirus 1), Gal4-VP16 luciferase reporter; assay: repression of VP16-driven luciferase reporter – cell-based, luminescence, high throughput, counter-screen for SRC3 inhibitor project (AID 588794; in the data active = inhibition above about 30%); settings: mammalian cells, at 3.6 µM, active compounds read high
[32] = target: Nuclear receptor coactivator 1 (Homo sapiens) (UniProt Q15788); assay: NCOA1 GAL4-fusion reporter inhibition – cell-based, luminescence, quadruplicate, confirmation (AID 588820;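 active = mean inhibition above 46.68%, the untreated control wells mean plus 3 SD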;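 note: 0% = DMSO wells and 100% = gossypol 36 µM treated wells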); settings: HEK293 GAL4-SRC1 luciferase reporter, at 3.6 µM, active compounds read high
[33] = repression of VP16-driven luciferase reporter – cell-based, luminescence, high throughput, counter-screen for SRC1 inhibitor project (AID 588824; in the data active = inhibition above about 25%); settings: cell-based VP16 transactivation luciferase luminescence; at 3.6 µM; active compounds read high
[34] = reduced OD of V66 E. coli with T4 gene 2 phage – absorbance, RecBCD inhibitor project, confirmation (AID 651982;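 active = mean inhibition over triplicates exceeding the hit threshold derived in the original primary screen, cut at about 11% in these data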); settings: E. coli V66 + T4 2- phage, growth OD; at 11.9 µM; active compounds read high
[35] = bacterial growth inhibition – absorbance, high throughput, counter-screen for RecBCD inhibitor project (AID 651983; in the data active = inhibition above about 20%;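 note: E. coli strain V66 grown with compound alone and no phage infection; 0% = bacteria with DMSO vehicle only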); settings: E. coli viability, absorbance (OD) growth; at 11.9 µM; active compounds read high
[36] = reduced optical density, T4-challenged addAB+ bacteria – absorbance, E. coli V3065, T4 phage, counter-screen for RecBCD inhibitor project, confirmation (AID 651984;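 active = mean inhibition above the solvent-only control wells' mean plus 3 SD, cut at about 22% in these data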;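 note: higher means less bacterial growth from phage killing when AddAB is blocked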); settings: E. coli expressing H. pylori AddAB + T4 phage, OD growth; at 11.9 µM; active compounds read high; gene 2 mutant T4, recBCD-deleted host

Chain of COUP transcription factor 2 (Homo sapiens) (P24468 whole entry, looked up): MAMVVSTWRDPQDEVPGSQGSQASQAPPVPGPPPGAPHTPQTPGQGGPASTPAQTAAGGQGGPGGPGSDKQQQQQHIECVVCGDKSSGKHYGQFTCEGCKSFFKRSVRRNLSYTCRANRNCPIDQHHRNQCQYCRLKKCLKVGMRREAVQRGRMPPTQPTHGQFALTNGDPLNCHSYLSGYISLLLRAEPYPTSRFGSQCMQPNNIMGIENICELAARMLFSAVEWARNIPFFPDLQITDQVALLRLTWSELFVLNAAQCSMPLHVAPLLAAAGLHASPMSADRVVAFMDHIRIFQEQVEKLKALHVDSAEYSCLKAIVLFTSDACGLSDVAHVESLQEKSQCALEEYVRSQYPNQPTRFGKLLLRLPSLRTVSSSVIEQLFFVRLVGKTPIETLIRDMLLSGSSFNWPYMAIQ
Chain of Oxysterols receptor LXR-beta (Homo sapiens) (P55055 whole entry, looked up, the tested form may be a part): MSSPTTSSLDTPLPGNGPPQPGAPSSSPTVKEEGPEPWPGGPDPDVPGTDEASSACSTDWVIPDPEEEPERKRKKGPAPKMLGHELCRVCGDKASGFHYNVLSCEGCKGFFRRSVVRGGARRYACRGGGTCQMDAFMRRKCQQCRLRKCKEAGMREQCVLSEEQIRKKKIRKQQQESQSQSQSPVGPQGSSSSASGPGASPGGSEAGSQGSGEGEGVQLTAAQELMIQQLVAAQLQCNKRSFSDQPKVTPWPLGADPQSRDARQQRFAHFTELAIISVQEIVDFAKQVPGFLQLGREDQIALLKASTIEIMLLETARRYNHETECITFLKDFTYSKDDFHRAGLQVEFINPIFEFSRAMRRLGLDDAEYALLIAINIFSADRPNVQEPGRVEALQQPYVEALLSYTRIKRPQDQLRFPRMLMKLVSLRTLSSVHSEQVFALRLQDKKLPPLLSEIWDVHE
Chain of Photoreceptor-specific nuclear receptor (Homo sapiens) (Q9Y5X4 whole entry, looked up): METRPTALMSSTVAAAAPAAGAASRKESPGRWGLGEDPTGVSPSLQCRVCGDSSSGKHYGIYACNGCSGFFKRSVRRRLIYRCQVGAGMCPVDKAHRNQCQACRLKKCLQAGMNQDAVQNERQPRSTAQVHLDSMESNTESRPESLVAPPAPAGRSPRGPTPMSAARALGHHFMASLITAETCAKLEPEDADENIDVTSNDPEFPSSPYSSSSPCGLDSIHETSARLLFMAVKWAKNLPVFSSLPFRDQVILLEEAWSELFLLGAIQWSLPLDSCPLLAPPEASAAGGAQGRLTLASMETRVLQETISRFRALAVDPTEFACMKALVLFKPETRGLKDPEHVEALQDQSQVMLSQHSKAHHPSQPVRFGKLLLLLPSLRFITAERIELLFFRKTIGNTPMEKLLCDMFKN
Chain of Nuclear receptor subfamily 5 group A member 2 (Homo sapiens) (O00482 whole entry, looked up): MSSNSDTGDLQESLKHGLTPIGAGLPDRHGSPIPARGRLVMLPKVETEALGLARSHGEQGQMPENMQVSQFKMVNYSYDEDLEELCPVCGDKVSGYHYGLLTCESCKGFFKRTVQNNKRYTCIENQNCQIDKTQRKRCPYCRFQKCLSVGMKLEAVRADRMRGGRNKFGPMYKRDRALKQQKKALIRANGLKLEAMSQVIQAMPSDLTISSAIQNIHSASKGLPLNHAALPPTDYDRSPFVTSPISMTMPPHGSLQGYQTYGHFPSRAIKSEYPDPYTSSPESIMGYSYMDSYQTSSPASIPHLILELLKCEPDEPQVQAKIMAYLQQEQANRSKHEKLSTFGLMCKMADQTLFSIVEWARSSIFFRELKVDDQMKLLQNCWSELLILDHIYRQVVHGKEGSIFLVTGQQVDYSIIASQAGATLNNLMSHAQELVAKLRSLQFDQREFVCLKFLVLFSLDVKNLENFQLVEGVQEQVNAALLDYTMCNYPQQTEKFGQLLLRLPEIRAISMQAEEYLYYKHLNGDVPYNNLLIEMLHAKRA
Chain of Peroxisome proliferator-activated receptor gamma (Homo sapiens) (P37231 whole entry, looked up): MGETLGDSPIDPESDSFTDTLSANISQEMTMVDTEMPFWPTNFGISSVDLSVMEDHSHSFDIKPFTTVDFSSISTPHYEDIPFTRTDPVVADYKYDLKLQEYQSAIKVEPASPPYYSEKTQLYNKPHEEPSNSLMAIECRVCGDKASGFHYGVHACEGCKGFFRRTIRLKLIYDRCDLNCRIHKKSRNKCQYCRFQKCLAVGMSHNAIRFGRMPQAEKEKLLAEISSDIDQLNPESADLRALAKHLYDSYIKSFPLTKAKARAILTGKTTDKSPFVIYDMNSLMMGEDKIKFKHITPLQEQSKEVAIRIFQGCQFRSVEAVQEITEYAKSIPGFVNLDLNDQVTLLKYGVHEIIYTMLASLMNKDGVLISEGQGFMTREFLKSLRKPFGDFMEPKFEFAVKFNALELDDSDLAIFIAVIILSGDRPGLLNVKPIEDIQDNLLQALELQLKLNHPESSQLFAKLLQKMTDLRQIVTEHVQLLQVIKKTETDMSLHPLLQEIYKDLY
Chain of Steroidogenic factor 1 (Homo sapiens) (Q13285 whole entry, looked up, the tested form may be a part): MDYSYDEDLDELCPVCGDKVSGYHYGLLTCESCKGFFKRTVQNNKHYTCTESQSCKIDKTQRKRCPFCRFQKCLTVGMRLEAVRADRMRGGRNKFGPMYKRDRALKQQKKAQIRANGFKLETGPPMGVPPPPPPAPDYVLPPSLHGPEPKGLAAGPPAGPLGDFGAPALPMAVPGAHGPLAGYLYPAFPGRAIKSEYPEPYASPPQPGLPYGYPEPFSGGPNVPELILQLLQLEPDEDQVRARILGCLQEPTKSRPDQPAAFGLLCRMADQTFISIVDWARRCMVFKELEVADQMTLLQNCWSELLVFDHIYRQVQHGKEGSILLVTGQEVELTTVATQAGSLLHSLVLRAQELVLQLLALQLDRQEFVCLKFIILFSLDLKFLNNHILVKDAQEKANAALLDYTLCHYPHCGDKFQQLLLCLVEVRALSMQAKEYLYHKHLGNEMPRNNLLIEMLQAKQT
Chain of Neuropeptide Y receptor type 2 (Homo sapiens) (P49146 whole entry, looked up): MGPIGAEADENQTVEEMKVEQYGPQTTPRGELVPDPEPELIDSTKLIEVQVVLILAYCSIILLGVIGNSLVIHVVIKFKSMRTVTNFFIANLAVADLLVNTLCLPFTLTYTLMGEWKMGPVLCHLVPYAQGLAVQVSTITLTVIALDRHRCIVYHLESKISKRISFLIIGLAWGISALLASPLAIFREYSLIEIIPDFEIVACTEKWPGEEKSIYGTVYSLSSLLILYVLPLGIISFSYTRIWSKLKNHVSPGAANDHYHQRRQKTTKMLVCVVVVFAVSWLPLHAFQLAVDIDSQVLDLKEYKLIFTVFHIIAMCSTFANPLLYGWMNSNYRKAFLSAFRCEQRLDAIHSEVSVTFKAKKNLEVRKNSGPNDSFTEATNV
Chain of Neuropeptide Y receptor type 1 (Homo sapiens) (P25929 whole entry, looked up): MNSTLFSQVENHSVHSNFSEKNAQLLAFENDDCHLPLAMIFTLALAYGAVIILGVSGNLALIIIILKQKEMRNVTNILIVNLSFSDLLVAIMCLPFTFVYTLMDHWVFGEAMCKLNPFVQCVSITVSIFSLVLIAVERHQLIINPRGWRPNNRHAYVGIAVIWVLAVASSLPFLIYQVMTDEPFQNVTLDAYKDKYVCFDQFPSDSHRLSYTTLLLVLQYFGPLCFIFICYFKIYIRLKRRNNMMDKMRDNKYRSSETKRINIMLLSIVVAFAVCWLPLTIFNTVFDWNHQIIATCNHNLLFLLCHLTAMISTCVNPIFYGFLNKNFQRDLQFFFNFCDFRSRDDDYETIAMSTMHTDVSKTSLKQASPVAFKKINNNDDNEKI
Chain of Nuclear receptor coactivator 1 (Homo sapiens) (Q15788 whole entry, looked up, the tested form may be a part): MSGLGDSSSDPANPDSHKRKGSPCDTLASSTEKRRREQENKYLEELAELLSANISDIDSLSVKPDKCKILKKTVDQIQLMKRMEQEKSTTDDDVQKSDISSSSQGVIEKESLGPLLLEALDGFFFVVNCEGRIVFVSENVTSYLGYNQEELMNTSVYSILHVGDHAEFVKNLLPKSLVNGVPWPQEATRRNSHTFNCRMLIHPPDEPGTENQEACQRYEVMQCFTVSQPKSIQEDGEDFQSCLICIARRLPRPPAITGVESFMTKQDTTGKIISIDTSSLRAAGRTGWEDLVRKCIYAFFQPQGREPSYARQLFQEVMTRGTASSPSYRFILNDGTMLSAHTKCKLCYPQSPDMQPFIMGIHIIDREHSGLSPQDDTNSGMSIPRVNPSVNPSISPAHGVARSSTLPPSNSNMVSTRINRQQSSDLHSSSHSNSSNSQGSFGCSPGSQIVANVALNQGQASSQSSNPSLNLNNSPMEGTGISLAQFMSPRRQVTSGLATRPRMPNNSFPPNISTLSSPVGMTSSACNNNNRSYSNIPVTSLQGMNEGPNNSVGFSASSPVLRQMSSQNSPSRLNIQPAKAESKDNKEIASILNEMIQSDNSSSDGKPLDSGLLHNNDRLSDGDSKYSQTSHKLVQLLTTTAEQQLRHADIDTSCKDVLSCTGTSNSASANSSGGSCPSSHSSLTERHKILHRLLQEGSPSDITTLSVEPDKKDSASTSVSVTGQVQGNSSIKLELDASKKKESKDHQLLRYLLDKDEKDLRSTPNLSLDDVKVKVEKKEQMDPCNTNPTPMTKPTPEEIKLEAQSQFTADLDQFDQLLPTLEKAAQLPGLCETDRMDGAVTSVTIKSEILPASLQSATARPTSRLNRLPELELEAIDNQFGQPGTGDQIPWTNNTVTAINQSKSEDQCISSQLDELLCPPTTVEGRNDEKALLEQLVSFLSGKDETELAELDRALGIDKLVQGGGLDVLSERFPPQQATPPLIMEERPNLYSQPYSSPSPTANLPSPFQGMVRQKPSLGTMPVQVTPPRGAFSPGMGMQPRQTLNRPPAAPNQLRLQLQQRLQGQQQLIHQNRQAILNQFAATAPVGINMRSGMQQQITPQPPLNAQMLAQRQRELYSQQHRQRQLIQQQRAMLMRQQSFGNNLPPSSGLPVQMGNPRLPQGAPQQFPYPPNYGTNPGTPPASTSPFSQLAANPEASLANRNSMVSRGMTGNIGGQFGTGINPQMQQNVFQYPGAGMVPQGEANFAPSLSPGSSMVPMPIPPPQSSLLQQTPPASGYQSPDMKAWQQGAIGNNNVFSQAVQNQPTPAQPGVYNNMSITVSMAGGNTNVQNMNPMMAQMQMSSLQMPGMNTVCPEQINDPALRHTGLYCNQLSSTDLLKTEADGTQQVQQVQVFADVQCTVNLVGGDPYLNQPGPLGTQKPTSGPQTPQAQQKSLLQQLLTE

COC(=O)c1ccccc1SC1CC(=O)N(c2cccc(C)c2)C1=O (stereo unspecified)
inactive: activation [1] 0.78% | activation [2] -2.36% | activation [3] 10.9%

COc1ccc(NS(=O)(=O)c2ccc(NC(=O)c3ccc(N(C)S(C)(=O)=O)cc3)cc2)cc1
inactive: inhibition [5] 9.03% | inhibition [6] 5.2% | inhibition [7] 19.3% | inhibition [11] 8.59%
active: inhibition [4] 56.6% | inhibition [8] 50.5% | inhibition [9] 46.7% | inhibition [10] 40.7% | inhibition [12] 45%

COc1ccc(-c2csc(Nc3ccccn3)n2)cc1
active: activation [14] 6.22%
inactive: inhibition [4] 15.2% | inhibition [5] -36.5% | inhibition [6] -205% | activation [13] 1.36%

Cc1ccc(NC(=O)CN(C)CC(=O)Nc2cccc(F)c2)cc1[N+](=O)[O-]
inactive: inhibition [4] 35.9% | inhibition [11] 1.63%
active: inhibition [5] 13% | inhibition [6] 19.3% | inhibition [15] 74.5% | inhibition [16] 86.7% | inhibition [12] 51.8%

COc1ccc(S(=O)(=O)Nc2ccc3oc(C)c(C(C)=O)c3c2)cc1
inactive: inhibition [4] 32.3% | inhibition [11] 1.7% | inhibition [12] 20.7%
active: inhibition [5] 13.4% | inhibition [6] 20.4% | inhibition [15] 93% | inhibition [16] 79.4%

COc1ccc(Cn2c(=O)sc3ccccc32)cc1OC
active: inhibition [15] 70.9%
inactive: inhibition [4] 36.6% | inhibition [5] 2.57% | inhibition [6] 13.3% | inhibition [16] 64.8% | inhibition [11] -3.5% | inhibition [12] 26.6%

COc1cccc(-c2nc3cc(C)ccc3o2)c1
inactive: inhibition [4] 1.5% | inhibition [5] -23.8% | inhibition [6] -109% | activation [13] 2.33%
active: activation [14] 16.7%

CCCOC(=O)c1[nH]c2c(c1C)C(=O)CC(c1cc(OC)c(OC)c(OC)c1)C2 (stereo unspecified)
active: inhibition [4] 61% | inhibition [5] 29% | inhibition [6] 25.8% | inhibition [15] 73.9% | inhibition [7] 29% | inhibition [8] 54.7% | inhibition [9] 54.1% | inhibition [10] 41% | inhibition [12] 49.6%
inactive: inhibition [16] 65% | inhibition [11] 6.54%

c1coc(CNc2ncnc3ccccc23)c1
inactive: inhibition [4] 40.4% | inhibition [16] 56.3% | inhibition [11] 4.88%
active: inhibition [5] 15.2% | inhibition [6] 30.5% | inhibition [15] 71.1% | inhibition [12] 40.9%

Cc1ccc(OCC(=O)Nc2ccc(-c3nc4ncccc4o3)cc2)cc1
inactive: activation [1] 2.88% | activation [2] 8.01% | activation [3] 5.41%

Cn1c(CN2CCOCC2)nc2cc(NC(=O)c3ccc(Cl)cc3)ccc21
inactive: inhibition [6] -12% | inhibition [11] -24.2% | inhibition [12] 24.5%
active: inhibition [4] 65% | inhibition [5] 16.1%

Cc1ccc(N/C=C/C(=O)c2ccccc2)cc1C
inactive: inhibition [4] 20.9% | inhibition [6] -55.2% | activation [13] 1.51% | activation [17] 8.78% | activation [18] 1.25%
active: inhibition [5] 13.8% | activation [14] 16.8%

O=C(Nc1cccc(S(=O)(=O)Nc2ccc(Cl)cc2)c1)c1ccc2c(c1)OCCO2
inactive: inhibition [11] -4.16%
active: inhibition [4] 55.6% | inhibition [5] 15.4% | inhibition [6] 17.7% | inhibition [12] 42.2%

O=C(Nc1ccc(CSc2ccccc2)cc1)c1ccc(CN2CCOCC2)cc1
inactive: inhibition [6] 10.4% | inhibition [11] -2.4%
active: inhibition [4] 83.7% | inhibition [5] 33.3% | inhibition [7] 28.7% | inhibition [8] 65.5% | inhibition [9] 63% | inhibition [10] 54.8% | inhibition [12] 65.8%

O=C(NC(Nc1nc2ccc([N+](=O)[O-])cc2s1)(C(F)(F)F)C(F)(F)F)c1ccccc1
active: inhibition [19] 99.4% | inhibition [20] 69.4% | activation [25] 22.1% | inhibition [26] 83.7% | inhibition [27] 90.4% | inhibition [30] 69.1% | inhibition [31] 84.5% | inhibition [33] 84.3% | inhibition [15] 98.5% | inhibition [16] 93.3% | inhibition [7] 82.9% | inhibition [8] 105% | inhibition [9] 93.3% | inhibition [10] 86.8% | inhibition [12] 65.9%
inactive: activation [21] 30.6% | activation [22] -2.54% | activation [23] -9.19% | inhibition [24] -2.45% | activation [28] 13% | activation [29] 8.96% | inhibition [32] 38.7% | inhibition [34] 8% | inhibition [35] 10.7% | inhibition [36] 11.3% | inhibition [11] 6.94%
